Compound activity as filed in PubChem BioAssay.
This excerpt belongs to a sample that is enriched for hits.
LmPK inh – qHTS Assay for Inhibitors of Leishmania Mexicana Pyruvate Kinase (LmPK); AID 1721, 2009; purified LmPK, Kinase-Glo ATP luminescence, 1 h; actives 0.37% (n = 290,000); Q27686; Potency, µM (highest dose often 57.5 µM), for the others: at the highest dose activity change, negative = inhibition, most hits filed as inhibitors; note: potency is the fitted concentration of half-maximal effect; % is set by controls: 0 for no effect and ±100 for the full control effect
Target sequence (Q27686 whole entry, looked up): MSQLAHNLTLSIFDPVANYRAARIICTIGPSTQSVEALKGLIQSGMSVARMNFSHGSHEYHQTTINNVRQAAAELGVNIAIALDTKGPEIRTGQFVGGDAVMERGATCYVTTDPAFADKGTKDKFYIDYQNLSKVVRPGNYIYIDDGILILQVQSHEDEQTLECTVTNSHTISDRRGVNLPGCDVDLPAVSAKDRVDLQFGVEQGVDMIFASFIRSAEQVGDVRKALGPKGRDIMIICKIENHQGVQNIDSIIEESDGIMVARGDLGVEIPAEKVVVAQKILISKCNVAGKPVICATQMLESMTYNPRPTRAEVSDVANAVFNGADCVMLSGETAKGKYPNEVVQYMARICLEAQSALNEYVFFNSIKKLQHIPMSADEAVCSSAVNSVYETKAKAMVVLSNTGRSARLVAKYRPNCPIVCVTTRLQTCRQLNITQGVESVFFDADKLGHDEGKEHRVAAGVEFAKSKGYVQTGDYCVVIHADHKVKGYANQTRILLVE
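Purified LmPK (0.1 nM) with 0.5 mM PEP and 0.1 mM ADP in imidazole buffer pH 7.2 with MgCl2/KCl, 1 h at room temperature. ATP formed was read by luciferase luminescence and normalized to no-enzyme and uninhibited controls.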
Giardia FBPA inh – qHTS Assay for Inhibitors of Fructose-1,6-bisphosphate Aldolase from Giardia Lamblia | purified Giardia FBPA | Potency, µM (highest dose often 59.6 µM), without a hit: at the highest dose activity, negative = inhibition, usual class: inhibitors | actives 0.71% (n = 290,000) | AID 2451, 2010; note: potency is the fitted concentration of half-maximal effect; % is set by controls: 0 for no effect and ±100 for the full control effect; nearly all actives have a fitted effect of over 55% in size
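Giardia FBPA (40 nM reagent) was preincubated 10 min at RT with compound (up to 57.5 uM final), then substrate plus GAPDH/TPI/NAD/arsenate coupling system with diaphorase/resazurin was added; resorufin fluorescence (525/598 nm) was read after 20 min.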
TbPYK inhibitor – qHTS of Trypanosoma Brucei Inhibitors. pyruvate kinase (Trypanosoma brucei), Q57TT1. TbPYK enzyme, Kinase-Glo Plus ATP luminescence, 45 min. Potency, µM (top dose mostly 76.8 µM), inactives show at the highest dose activity, negative = inhibition, hits mostly inhibitors. actives 0.12% (n = 410,000). AID 624173, 2012; note: potency is the fitted concentration of half-maximal effect; % is set by controls: 0 for no effect and ±100 for the full control effect; nearly all actives have a fitted effect of over 50% in size
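ADP (130 uM final) triggers the TbPYK reaction after compound addition; incubation is 45 min at room temperature. Kinase-Glo Plus is then added and luminescence imaged. Normalized data are fitted to concentration-effect curves.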
CHX counter – Cycloheximide Counterscreen for Small Molecule Inhibitors of Shiga Toxin. cell reporter, cycloheximide protein synthesis inhibition counterscreen. max response, %. actives 12% (n = 300,000); in the data active = max response mostly above about 13%, no sharp cut-off; inactive = mostly below about 14%; note: read at 38.3 µM for the half of the compounds with a filed dose; 0% is about no effect
RE007 growth inh – qHTS Assay for Inhibitors of the HIV-1 protein Vpr; Potency, µM (highest dose often 92.2 µM), inactives show at the top dose activity change, negative = less growth, hits mostly inhibitors; actives 0.21% (n = 360,000); S. pombe RE007 Vpr strain, BacTiter-Glo ATP luminescence, 24 h; active = well fitted falling curve with a large enough effect; inconclusive = small, poorly fitted or top-dose-only effect; inactive = no such curve, though single readings can be large or run the other way; note: potency is the fitted concentration of half-maximal effect; % is set by controls: 0 for no effect and ±100 for the full control effect; nearly all actives have a fitted effect of over 50% in size
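Fission yeast strain RE007, carrying one chromosomally integrated HIV-1 vpr copy, was seeded at OD 0.01 in PMG+AL medium with 23 nL pinned compound. After 24 h at 30 °C and 99% humidity, viability was read by BacTiter-Glo luminescence.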
Shiga inhibitor – A qHTS for Small Molecule Inhibitors of Shiga Toxin | Vero cells, Shiga toxin protein synthesis inhibition reporter | inhibition, % at 38.7 µM | actives 9.2% (n = 290,000) | AID 2315, 2010; in the data active = inhibition mostly above about 28%, no sharp cut-off; inactive = mostly below about 43%; note: 0% is about no effect
Numbers without * were called inactive; ? = inconclusive; nt = not tested or not shown; [ ] = dose if it differs, or a comment. Unless noted, calls come from the whole dose curve; as a rule, active = well fitted curve in the direction sought with a large enough effect; inconclusive = small, poorly fitted or top-dose-only effect, or another doubt; inactive = no such curve, though single readings can be large; an effect the other way counts as inactive or inconclusive.

SMILES	LmPK inh	Giardia FBPA inh	TbPYK inhibitor	CHX counter	RE007 growth inh	Shiga inhibitor
O=C(NCc1ccco1)c1cccn2c(=O)c3cc4ccccc4cc3nc12	1.6%	?	nt	29.0*	nt	5.6
CCOc1cc(C(=O)Nc2cccnc2)cc(OCC)c1OCC	1.7%	-0.9%	3.9%	0.3	1.9%	22.5
Cc1ccc(NC(=O)c2sc(N)nc2C)cc1	-7.0%	-0.2%	-5.8%	36.8*	3.9%	53.9*
Cc1ccc(C2Nc3ccccc3NC3=C2C(=O)CC(C)(C)C3)c(O)c1 (centres undefined)	-2.0%	-1.8%	2.1%	14.2*	4.2%	30.3
CC1=C(C)CC(C(=O)NCC(=O)c2ccccc2)C(C(=O)O)C1 (centres undefined)	0.6%	3.2%	-7.9%	39.6*	5.4%	70.1*
COc1ccc(-c2cc(C(=O)Nc3ccc(C)c(N)c3)c3ccccc3n2)cc1	0.4%	11.3%	8.0%	18.8*	6.7%	118.1*
COc1cc(C2C(=O)N(C3CCCCCC3)CC(=O)N2CCC2=CCCCC2)ccc1OC(C)C (centres undefined)	nt	nt	-4.5%	nt	nt	nt
COc1ccc(CCNC(=O)c2cc(-c3ccc(C)c(C)c3)nc3ccccc23)cc1OC	nt	nt	-9.3%	nt	nt	nt
COc1ccc(NC(=O)c2cc(-c3cc(OC)c(OC)c(OC)c3)nc3ccccc23)cc1OC	-1.8%	-4.8%	0.0%	7.6	4.6%	19.0
CCOC(=O)N1CCN(C(=O)c2cc(C)no2)CC1	1.6%	4.1%	0.6%	-9.0	11.9%	-13.3
OC[C@@H]1O[C@@H](O)[C@H](O)[C@H](O)[C@@H]1O	nt	1.6%	nt	-6.5	nt	-10.4
O=C1NC2(Nc3ccccc31)C(=O)Nc1ccc(Br)cc12 (centres undefined)	-0.8%	0.5%	2.9%	-10.0	-12.6%	-5.2
Clc1ccc2nc(CSc3nnc4ccccn34)cn2c1	-8.4%	0.0%	-13.3%	38.0*	0.7%	91.6*
COc1ccc(C(=O)N/N=C/c2c[nH]c3ccccc23)cc1	1.7%	25.2%	-7.9%	31.1*	-16.8%	69.3*
Cc1cccc(NC(=O)c2sc3nc(N)c(C#N)cc3c2N)c1	0.9%	-9.0%	-1.7%	31.3*	-5.7%	72.0*
CCCc1cnc2c(c1SCC(=O)N1CCC(C)CC1)c(=O)n(C)c(=O)n2C	nt	nt	-8.6%	nt	nt	nt
Cc1ccc(C(=O)O)cc1NC(=S)NC(=O)c1ccc(-c2ccccc2)cc1	4.7%	-0.3%	-1.3%	31.2*	18.7%	56.5*
O=C(CNC(=O)c1ccccc1Cl)N/N=C/c1ccc2c(c1)OCO2	0.0%	-11.3%	2.5%	14.0	-1.5%	15.1
CC[C@H](C)[C@H](NC(=O)[C@H](C)NC(=O)[C@H](CC(=O)O)NC(=O)[C@H](CO)NC(=O)[C@@H](N)Cc1cnc[nH]1)C(=O)N[C@@H](Cc1ccccc1)C(=O)N[C@H](C(=O)N[C@@H](CCC(N)=O)C(=O)N[C@@H](CCC(N)=O)C(=O)N[C@@H](Cc1ccc(O)cc1)C(=O)N[C@@H](CO)C(=O)N[C@@H](CCCCN)C(=O)N[C@@H](CC(C)C)C(=O)N[C@@H](CC(C)C)C(=O)N[C@@H](C)C(=O)N[C@@H](CCCCN)C(=O)N[C@@H](CC(C)C)C(=O)N[C@@H](C)C(=O)N[C@@H](CC(C)C)C(=O)N[C@@H](CCC(N)=O)C(=O)N[C@@H](CCCCN)C(=O)N[C@@H](Cc1ccc(O)cc1)C(=O)N[C@@H](CC(C)C)C(=O)N[C@@H](C)C(=O)N[C@@H](CO)C(=O)N[C@H](C(=O)N[C@@H](CC(C)C)C(=O)NCC(=O)N[C@@H](CO)C(=O)N[C@@H](CCCNC(=N)N)C(=O)N[C@H](C(=O)N[C@@H](CO)C(=O)N1CCC[C@H]1C(=O)N1CCC[C@H]1C(=O)N1CCC[C@H]1C(N)=O)[C@@H](C)O)[C@@H](C)CC)[C@@H](C)O	nt	0.5%	nt	-4.4	nt	-11.5
O=C(Nc1nnc(C2CC2)s1)C1COc2ccccc2O1 (centres undefined)	0.3%	4.0%	-2.1%	34.2*	-20.7%	74.7
O=C(c1c(F)cccc1F)N1CCCC(c2nc(-c3ccc(F)cc3)no2)C1 (centres undefined)	4.1%	14.1%	-1.1%	24.0*	0.5%	nt
CCC(C)NC(=O)c1cc2cc3ccc(OC)cc3nc2s1 (centres undefined)	-22.8%	-18.8%	-2.2%	57.3*	-5.3%	88.4*
O=c1c(-c2ccccc2)nc2cnc(N3CCOCC3)nc2n1Cc1ccc(F)cc1	nt	-2.5%	nt	nt	nt	nt
CN1CCc2c(sc(/N=C/c3c[nH]c4ccccc34)c2C(N)=O)C1	0.3%	?	-10.1%	12.0	2.1%	16.3
CCCCN(CC)C(=O)CSc1nc2n[nH]c(C)c2c(=N)n1-c1cccc(OC)c1	nt	nt	-0.2%	nt	nt	nt
Cc1nn(C)c(C)c1CN(C(=O)C1CCC(=O)N(C2CCCCCC2)C1)C(C)C (centres undefined)	7.1%	nt	-0.6%	31.2*	8.5%	43.3
COc1ccc(CC(=O)NCc2ccc(F)cc2)cc1S(=O)(=O)N1CCOCC1	nt	nt	-4.3%	nt	-22.4%	nt
COc1ccc2[nH]c3c(c2c1)CCNC3(C)CCc1ccc(Cl)nc1 (centres undefined)	0.7%	8.6%	-1.3%	-3.7	-22.4%	19.0
CCOC(=O)c1sc(NC(=O)/C=C/c2c(F)cccc2Cl)nc1C	-2.2%	4.7%	2.0%	40.5*	-4.7%	-7.2
CC(C)(C)NC(=O)c1ccc(NC(=O)CSc2ccccc2)cc1	-2.0%	1.1%	0.0%	15.1*	14.0%	27.8
